The AC50 is the concentration at which the activity in the assay is half-maximal.

Molecules are shown by their SMILES. The source made the active and inactive calls. Rule for the calls: active = hit-call score of the fitted dose curve at least 0.9, where 1 is the maximum; inactive = score below 0.9.

Read-out in the experiment: Human Leukocyte Antigen - DR isotype (HLADR), HLA-DRA (gene 3122)
In words: BSK_BE3C_HLADR: BioMAP Diversity Plus: BE3C Assay for Human Leukocyte Antigen - DR isotype (HLADR) Biomarker Activity (AID 2283032). The following applies: primary human bronchial epithelial cells; actives raise or lower the signal. Summed up: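 Chemicals are dosed onto BE3C bronchial epithelial cultures of human origin and left 24 h. HLA-DR is then measured by ELISA, and the endpoint is fitted in both directions using DMSO as the activity baseline.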
For `Cc1cccc2ccccc12`, the outcome was inactive.

As for `CCO[Si](CCCNC(N)=O)(OCC)OCC`, the result was inactive.

With `Clc1ccccc1C(c1ccccc1)(c1ccccc1)n1ccnc1`, the AC50 is 8.22 µM (active).

For the compound `c1ccc2n[nH]nc2c1`, the result was inactive.

Take `Cc1ccc(C(C)C)cc1`: the result was inactive.

As to `NCc1cccc(C2CCN(C(=O)c3ccc(C#Cc4ccccc4F)o3)CC2)c1`, the half-maximal activity concentration (AC50) was 6.79 µM (active).

Consider `CCCCOC(=O)CC(CC(=O)OCCCC)(OC(C)=O)C(=O)OCCCC`, for which the half-maximal activity concentration (AC50) was 20 µM (active).

On to `CN(C)c1ccc(C(=C2C=CC(=[N+](C)C)C=C2)c2ccc(N(C)C)cc2)cc1`, for which the AC50 was 1.28 µM (active).

Take `CCCCCCCC[Si](OCC)(OCC)OCC`: the outcome was inactive.

For `Cc1occc1C(=O)Nc1ccc(C(=O)N2CCC(F)(F)/C(=C\C(=O)N3CCC(N4CCCCC4)CC3)c3ccccc32)cc1`, the result was inactive.

Consider `Cc1c2ccccc2c(C)c2c1ccc1ccccc12`, for which the result was inactive.

As for `O=C=NCCCCCCN=C=O`, the result was inactive.

As for `Cc1oc2c(NC(=O)c3c(Cl)cccc3Cl)cccc2c1C(C)(C)O`, the half-maximal activity concentration (AC50) was 18.1 µM (active).

As for `CCCCCCCCCCCC[N+](C)(C)C`, the AC50 was 28.3 µM (active).

With `O=CCCCC=O`, the AC50 was 33.5 µM (active).

For `CC[C@H](NC(=O)c1cc(F)ccc1NS(=O)(=O)c1cccc2cccnc12)c1ccccc1`, the result was inactive.

Consider `CC(C)(C)c1cc(/C=C2\SC(N)=NC2=O)cc(C(C)(C)C)c1O`, for which the AC50 is 7.46 µM (active).

For `CCCCCCCCCC(=O)O`, the outcome was inactive.

As for `CC(C)(C)c1csc(-c2cc3cc(OCc4ccccc4CC(=O)O)ccc3o2)n1`, the AC50 is 6.97 µM (active).

On to `CCN(Cc1cccnc1)C(=O)c1cccc(Cl)c1[C@]1(C)C(=O)N(Cc2ccc(OC)cc2OC)c2ccc(Cl)cc21`, for which the outcome was inactive.

Take `CCN(CC)C(=O)c1cc(S(=O)(=O)Cc2ccccc2)c(N2CCC(c3ccccc3)CC2)cc1N(CC)CCN(C)C`: the half-maximal activity concentration (AC50) is 8.48 µM (active).

Regarding `O=C1O[C@H]([C@@H](O)CO)C(O)=C1O`, the result was inactive.

As to `CN1C(=O)CC[C@H]1c1cccnc1`, the result was inactive.

Turning to `Cc1cn([C@H]2C[C@H](N=[N+]=[N-])[C@@H](CO)O2)c(=O)[nH]c1=O`, the result was inactive.

On to `O=c1ccc2ccccc2o1`, for which the outcome was inactive.

In the case of `COc1cc(C(=O)NC2CCN(C)CC2)ccc1Nc1ncc2c(n1)N(C1CCCC1)CC(F)(F)C(=O)N2C`, the concentration at half-maximal activity (AC50) was 21.9 µM (active).

Regarding `CC(O)CC(C)(C)O` (configuration not stated), the result was inactive.

As to `CC(=O)N1CCN(c2ccc(OC[C@H]3CO[C@](Cn4ccnc4)(c4ccc(Cl)cc4Cl)O3)cc2)CC1`, the AC50 was 33.3 µM (active).

For `O=c1[nH]sc2ccccc12`, the AC50 is 28.1 µM (active).

`CC/C(=C(/CC)c1ccc(O)cc1)c1ccc(O)cc1`: the AC50 is 23.4 µM (active).

For `CCCCCc1ccc(N)cc1`, the result was inactive.

Turning to `CN(C)C(=O)C1(N2CCCCC2)CCN(CC[C@@]2(c3ccc(Cl)c(Cl)c3)CN(C(=O)c3ccccc3)CCO2)CC1`, the AC50 was 14.4 µM (active).

For the compound `O=C(O)c1ccccc1C(=O)OCc1ccccc1`, the outcome was inactive.

As for `CCCC(=O)OCCC(C)C`, the result was inactive.

For the compound `CN(C[C@@H](CC[N+]12CCC(C3CCCCC3)(CC1)CC2)c1ccc(Cl)c(Cl)c1)C(=O)c1cc(C(F)(F)F)cc(C(F)(F)F)c1`, the AC50 is 12.6 µM (active).

As for `CCN(Cc1cccc(S(=O)(=O)O)c1)c1ccc(C(=C2C=CC(=[N+](CC)Cc3cccc(S(=O)(=O)O)c3)C=C2)c2ccccc2S(=O)(=O)[O-])cc1`, the result was inactive.

On to `O=C(O)Cc1cc(I)c(Oc2ccc(O)c(I)c2)c(I)c1`, for which the AC50 was 17.6 µM (active).

Values taken from PubChem BioAssay (EPA / NIEHS).
